Screening results: PubChem, National Center for Advancing Translational Sciences (NCATS)
Marburg entry inh – Marburg virus entry inhibition | Marburg virus pseudotyped entry inhibition, cell reporter | Potency, µM (series often up to 37.8 µM), inactives show at the highest dose activity change, negative = inhibition, most hits filed as inhibitors | 1.8% of 300,000 active | AID 540276; calls by dose curve; tested in HEK293 cells; also: potency is read from the fitted curve at half-maximal effect
HCMV inh – blocks human cytomegalovirus replication; 4.5% of 410,000 active; HFF cells, HCMV-luciferase reporter, 72 h; active compounds read low; activity change, negative = inhibition, % at 57.5 µM; AID 1259415; in the data active = activity change below about -60%; inconclusive = no clear call, values can overlap the other calls; inactive = above about -39%
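After 16 h attachment at 37C, HFF cells received test compound and HCMV-luciferase (1 PFU/cell); reporter luminescence read 72 h later, data normalized against buffer-only and known inhibitor Salinomycin.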
HCV inhibitor – HCV inhibition. Huh7.5.1 HCVcc-Cre infection, luciferase reporter, 44 h. Potency, µM (top dose mostly 41.8 µM), for inactives: top-dose activity change, negative = inhibition, hits mostly inhibitors. 3.4% of 340,000 active; also: potency is read from the fitted curve at half-maximal effect
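Antiviral activity was scored by luciferase reporter output from cells infected with HCVcc-Cre (~0.5 moi) in presence of compound, 44 h infection period, cells seeded 1,000/well 4 h prior.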
LASV entry inh – Lassa virus entry inhibition; Lassa virus pseudotype entry inhibition, cell reporter; Potency, µM (titrated, usually from 37.9 µM), inactives show top-dose activity change, negative = inhibition, hits mostly inhibitors; 1.2% of 300,000 active; AID 540256; calls by dose curve; tested in HEK293 cells; also: potency is read from the fitted curve at half-maximal effect; nearly all actives have a fitted effect of over 50% in size
FMDV antiviral – foot and mouth disease virus antiviral activity; 1.2% of 410,000 active; FMDV antiviral cell-based qHTS; Potency, µM (titrated, usually from 57.9 µM), for the others: at the highest dose activity change, negative = inhibition, most hits filed as inhibitors; AID 1159524; calls by dose curve; tested in HEK293T cells; also: read-out not given here; potency is read from the fitted curve at half-maximal effect; nearly all actives have a fitted effect of over 45% in size
FBPA Giardia inh – blocks Giardia fructose-bisphosphate aldolase activity. AID 2451. Potency, µM (highest dose often 59.6 µM), for the others: top-dose activity, negative = inhibition, most hits filed as inhibitors. purified Giardia FBPA. 0.71% of 290,000 active. A8B2U2; also: potency is read from the fitted curve at half-maximal effect; nearly all actives have a fitted effect of over 55% in size
Target sequence (A8B2U2 whole entry, looked up): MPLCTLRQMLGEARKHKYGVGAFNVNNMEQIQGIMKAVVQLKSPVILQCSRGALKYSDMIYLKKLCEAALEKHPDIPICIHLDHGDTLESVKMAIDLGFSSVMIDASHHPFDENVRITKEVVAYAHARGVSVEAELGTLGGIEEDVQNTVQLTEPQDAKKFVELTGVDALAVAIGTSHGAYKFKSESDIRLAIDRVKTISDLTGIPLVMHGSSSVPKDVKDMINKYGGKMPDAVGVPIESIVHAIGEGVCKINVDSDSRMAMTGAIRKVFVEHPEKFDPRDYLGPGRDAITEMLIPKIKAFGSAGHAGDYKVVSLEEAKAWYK
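Giardia FBPA (40 nM reagent) was preincubated 10 min at RT with compound (up to 57.5 uM final), then substrate plus GAPDH/TPI/NAD/arsenate coupling system with diaphorase/resazurin was added; resorufin fluorescence (525/598 nm) was read after 20 min.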
An asterisk follows results filed as active; ? = inconclusive; · = no result shown; [ ] = dose if it differs, or a comment. The list is not random: actives were taken first. Their share in the collection is about 8.3%. Unless noted, calls follow the shape of the dose curve; as a rule, active = well fitted curve in the direction sought with a large enough effect; inconclusive = small, poorly fitted or top-dose-only effect, or another doubt; inactive = no such curve, though single readings can be large; an effect the other way counts as inactive or inconclusive. % is scaled to controls: 0 for no effect and ±100 for the full control effect.

SMILES | Marburg entry inh | HCMV inh | HCV inhibitor | LASV entry inh | FMDV antiviral | FBPA Giardia inh
O=C1/C(=C/c2cccnc2)CCC/C1=C\c1cccnc1 | ? | -101.3* | ? | 7.08µM* | ? | -0.4%
Cc1nnsc1C(=O)N/N=C/c1ccc2ccccc2c1O | ? | -99.6* | ? | ? | ? | -20.9%
Cc1ccc(-c2cc(NC(=O)Cc3c[nH]c4ccccc34)ccc2N(C)c2cccnc2)cc1 | · | 15.2 | · | · | · | ·
Cc1ccc(/C(N)=N/OC(=O)N2CCOCC2)cc1 | 14.6µM* | -85.4* | ? | ? | · | 6.5%
O=C1CC(c2ccc3c(c2)OCO3)Sc2nc3ccccc3n21 (centres undefined) | ? | ? | 9.0% | ? | 17.8µM* | 11.3%
CC(=O)c1cccc(NC(=O)c2cc3c(s2)-c2c(C)cccc2OC3)c1 | 7.4%[46.1 µM] | ? | · | · | ? | ·
COc1ccc(NC(=O)Cc2cccs2)cc1S(=O)(=O)N1CCCCC1 | -23.9% | -5.8 | -4.6% | 1µM* | 21.3% | ·
COc1ccccc1CN1CC2(CCN(C(=O)c3ccncc3)CC2)C1 | · | · | · | · | -17.7% | 5.7%
FC(F)(F)c1ccc(-c2noc(-c3ccccc3)c2I)cc1 | · | · | · | · | · | 5.9%
Clc1ccc(-c2nnc(Sc3nc4ccccc4o3)c3ccccc23)cc1 | ? | -81.7* | -27.8% | ? | · | ?
COc1ccccc1N1CCN(c2ccc(=O)n(CC(=O)O)n2)CC1 | -0.1%[46.1 µM] | -8.1 | · | 21.8%[46.1 µM] | -9.5% | ·
COc1ccc(S(=O)(=O)NCC(=O)N(CC(=O)NCC2CCCO2)c2ccccc2C)cc1 (centres undefined) | -3.3% | 22.8 | -1.8% | -12.8% | -13.6% | -5.8%
Cc1ccc(CCNc2ccc3ccccc3c2)cn1 | ? | -63.0* | -8.0% | ? | 6.9% | ·
COc1ccccc1N1CCN(C(=O)C2CCN(S(=O)(=O)Cc3ccccc3)CC2)CC1 | 0.6%[46.1 µM] | 7.5 | · | -4.4%[46.1 µM] | ? | ·
COc1cccc(Cn2c(=O)cnc3cnc(OC)nc32)c1 | · | · | · | · | -1.3% | 4.4%
CCOC(=O)C1CSCCS(=O)(=O)N1Cc1ccc(C)cc1 (centres undefined) | · | 22.8 | · | · | · | ·
COc1cc(C(=O)Nc2nonc2-c2ccc(C)c(C)c2)cc(OC)c1OC | 8.0%[46.1 µM] | -20.6 | · | 6.1%[46.1 µM] | 0.0% | ·
COC(=O)c1c(C)oc2ccc(N(C(=O)c3ccncc3)S(=O)(=O)c3cc(C)ccc3C)cc12 | -28.9%[46.1 µM] | -64.8* | · | ? | -9.2% | ·
COc1ccc(CC(=O)Nc2nc(-c3cc(OC)ccc3OC)cs2)cc1 | ? | -22.6 | 12.6µM* | ? | ? | -7.0%
COc1cccc(OC)c1OCC(C)CNCC1CCCO1 (centres undefined) | -13.3% | 62.1 | 1µM* | 5.6% | · | -18.1%
Cc1cc(C)n(-c2nc(SCCN(C)C)c3c4c(sc3n2)COC(C)(C)C4)n1 | ? | 11.3 | 7.94µM* | ? | -9.3% | 4.6%
Cc1ccc(C)c(NC(=O)C(Cc2ccccc2)n2cccc2)c1 (centres undefined) | ? | ? | · | · | -14.3% | ·
CCC(=O)NCCCCCCNC(=O)CC | 16.2% | -22.7 | 12.7% | 16.5% | -17.7% | 1.3%
O=S(=O)(c1ccccc1)N1CCN=C1SCc1ccccc1 | ? | -20.4 | 1.5% | -22.9% | -8.4% | ?
Cc1ccc(-c2ccc(/C=N\NC(=O)c3cc4c(ccc5ccccc54)o3)o2)cc1[N+](=O)[O-] | -7.6% | -95.0* | ? | ? | -14.8% | 2.8%
